# Data published in PubChem BioAssay.
# Several values for one entry are separate records, joined by “and”; a condition that tells them apart may be missing. Equal values may be shown once. Some of the results follow. Inconclusive results are not listed. Activity calls are given as the source filed them.
# Columns and labels:
# [1] = target: Solute carrier family 12 member 5 (Homo sapiens) (UniProt Q9H2X9); assay: retest of KCC2 transport modulators without sodium – cell-based, HEK293 KCC2, thallium flux, secondary assay, confirmation (AID 1713;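 active = thallium flux slope above the same plate's solvent-only control mean plus 3 SD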); details: FluoZin2 fluorescence, at 10 µM, stronger effect = higher value
# [2] = target: Solute carrier family 12 member 5 (Homo sapiens) (UniProt Q9H2X9); assay: retest of KCC2 transport modulation, ouabain-free – cell-based, HEK293 KCC2, thallium flux, FluoZin2, secondary assay 2, confirmation (AID 1715;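 active = thallium flux slope more than 3 SD above or below the plate's solvent-only control mean, mostly below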;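 also: raw slope with 0.1% DMSO as baseline and bumetanide as block control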); details: HEK293-KCC2, thallium flux FluoZin2 fluorescence; at 10 µM; actives lie on both sides; F/F0 rise rate, 10–20 s post-thallium
# [3] = compound effects on native HEK Tl+ uptake – HEK cells, counterscreen 1, counter-screen for KCC2 modulator project, confirmation (AID 1716;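 active = thallium flux rate significantly above the same plate's solvent-only control wells, beyond their mean plus 3 SD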); details: HEK293 parental cells, thallium flux FluoZin2, ouabain; at 10 µM; baseline-ratio fluorescence slope, 10–20 s after thallium
# [4] = target: Solute carrier family 12 member 5 (Homo sapiens) (UniProt Q9H2X9); assay: modulation of KCC2 thallium flux in HEK cells – cell-based, ouabain, retest, confirmation (AID 1717;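 active = thallium flux slope beyond 3 SD from same-plate DMSO control mean in most replicates, usually higher, sometimes lower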;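 also: slope of initial-normalized fluorescence between seconds 10 and 20 after thallium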); details: HEK293-KCC2, thallium flux FluoZin2 fluorescence, at 10 µM, bidirectional: low = inhibitor, high = activator
# [5] = native HEK Tl+ uptake effects, second counter-screen – HEK cells, counterscreen 2, counter-screen for KCC2 modulator project, confirmation (AID 1718;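 active = thallium flux slope above the same plate's solvent-control mean plus 3 SD in both duplicate wells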;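 also: run without ouabain in cells lacking the KCC2 cotransporter; slope of fluorescence scaled to its starting value between 10 and 20 s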); details: HEK293 parental, thallium flux FluoZin-2 fluorescence slope; at 10 µM
# [6] = inhibitors of TNFa-induced NFkB p65 translocation, primary screen, imaging, HUVEC, MLSMR starter and 10KST1 sets (AID 438;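 active = inhibition above 20% together with a positive visual image hit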;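 also: compound added about 3h40 before a 20 min TNFalpha stimulation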;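 as to inhibition: signal is the nuclear over cytoplasmic p65 intensity ratio per well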); details: HUVEC TNFa-induced p65 nuclear translocation; cell count: measured here: nuclei count (cytotoxicity indicator), at 2.08 µM; inhibition: at 2 µM, stronger effect = higher value, 0% TNFa-plus-vehicle, 100% no-TNFa wells
# [7] = reduction of polyQ htt aggregates in cells – imaging, exon1htt(103Q)mCFP cells, high-content imaging, primary screen (AID 483;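 active = visual image review flags a hit and inhibition of aggregation exceeds 20%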;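 also: compound exposure lasted 3 days before fixation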;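 as to nuclei count: percent of the per-plate median nuclei count of sample wells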); details: exon1htt(103Q)mCFP cell line, aggregate imaging, at 2 µM; inhibition of aggregation: stronger effect = higher value; nuclei count: measured here: cell count, toxicity
# [8] = endothelial E-selectin expression blockers – imaging, HUVEC, immunofluorescence, MLSMR starter and 10KST1 sets, primary screen (AID 487;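 active = visually confirmed hit in the image check and inhibition above 20%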;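 as to inhibition: signal is fraction of cell area covered by stained E-selectin grains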;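 as to nuclei count: 100% = median nuclei count of all wells on the same plate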); details: HUVEC TNFalpha-induced E-selectin immunofluorescence imaging, at 2 µM; inhibition: stronger effect = higher value; nuclei count: measured here: cell number, toxicity
# [9] = Primary imaging screen for DUSP6 inhibitors that restore phospho-Erk in transfected HeLa cells, chemical complementation (AID 609;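 active = compounds giving at least 50% inhibition in the cell-based MKP-3 phosphatase rescue imaging test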;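 as to inhibition: phospho-Erk level distribution per well compared with pooled transfected vehicle control wells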); details: HeLa MKP-3 transfected, phospho-Erk imaging KS statistic, at 10 µM, cells stimulated with TPA for 15 min
# [10] = target: Dual specificity protein phosphatase 6 (Homo sapiens) (UniProt Q16828); assay: as above; details: HeLa MKP-3 transfected, phospho-Erk imaging KS statistic; at 10 µM; stronger effect = higher value; cells stimulated with TPA for 15 min
# [11] = target: Voltage-gated potassium channel subunit beta-2 (Rattus norvegicus) (UniProt P62483); assay: inhibitors of rat Kvbeta2 reductase activity – biochemical, NADPH fluorescence, primary screen (AID 622;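 active = fluorescence slope higher than the sample average by over 3 SD, cut at about -0.22 in these data, passing the limit was not always enough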;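 also: slope of raw intensity against log time taken from 70 to 1610 s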); details: recombinant KvBeta, 4-cyanobenzaldehyde reduction, at 10 µM, stronger effect = higher value
# [12] = target: Voltage-gated potassium channel subunit beta-2 (Rattus norvegicus) (UniProt P62483); assay: enhancers of rat Kvbeta2 NADPH turnover – biochemical, NADPH fluorescence, primary screen (AID 623;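 active = NADPH fluorescence slope more negative than the mean of all samples by about 3 SD, 99.7% confidence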;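 also: fluorescence intensity change per second fitted from 20 to 320 s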); details: Recombinant KvBeta, NADPH fluorescence decrease slope, 10 min; at 10 µM; stronger effect = lower value
# [13] = target: Alpha-2C adrenergic receptor (Homo sapiens) (UniProt P18825); assay: compounds altering alpha2C-coupled GIRK flux – cell-based, HEK293 alpha2C/GIRK1/2, thallium flux, primary screen (AID 624;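 active = fluorescence slope after compound addition differing from the mean of all screened samples at 99.7% confidence, in either direction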;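 also: slope of fluorescence ratio to pre-addition baseline per second over 15 to 24 s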); details: thallium flux BTC fluorescence, at 10 µM, actives lie on both sides
# [14] = loss of swimming-algae plug formation – whole organism, Chlamydomonas reinhardtii, WT vs cilia-less mutant, absorbance, 96-well, primary screen (AID 463189); details: Chlamydomonas reinhardtii gravitaxis, OD600 absorbance, 2 days; at 10 µM; stronger effect = higher value;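 also: 0% = wild type cc124 cells in DMSO and 100% = ciliumless bld1 mutant cells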
# [15] = blockers of RIG-like receptor reporter activation – cell-based, Sendai virus stimulus, luciferase, 10K MLSCN set, TLR/RLR signaling modifier project, primary screen (AID 602276;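 active = inhibition at or above 50% at 10 µM; inactive = inhibition below 50%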;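 also: firefly luciferase from ISG56 promoter only with Renilla not read in this screen; 0% = Sendai virus plus DMSO and 100% = medium plus DMSO without virus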); details: HEK293 RL24 IRF3 luciferase reporter, at 10 µM, stronger effect = higher value
# [16] = TLR3 IRF3 reporter activation blockers – cell-based, poly I:C stimulus, luciferase, 10K MLSCN set, primary screen (AID 602277;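 active = inhibition of the reporter signal at or above 50%; inactive = inhibition below 50%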); details: HEK293-TLR3 RL24 IRF3 luciferase reporter, at 10 µM, stronger effect = higher value
# [17] = target: Muscarinic acetylcholine receptor M4 (Homo sapiens) (UniProt P08173); assay: M4-linked GIRK flux change, two-sided – cell-based, HEK293 M4/GIRK, thallium flux, BTC-AM, M4 allosteric agonist project, primary screen (AID 625;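 active = fluorescence slope after compound addition differing from the mean of all tested samples at 99.7% confidence, mostly higher but some lower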;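 also: thallium influx through GIRK channels coupled to M4 in HEK293 cells with BTC-AM dye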); details: at 10 µM, actives lie on both sides
# [18] = inhibitors of larval lipid processing in zebrafish, primary screen, whole organism, PED6 fluorescence, gall bladder and intestine (AID 686;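 active = a full or partial loss of lipid-probe fluorescence in the fish gall bladder, intestine or both, judged by eye; inactive = no fluorescence loss, or compound toxic to the fish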;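 also: larvae 5 to 7 days old with five fish per well; signal comes from phospholipase A2 cleavage of quenched PED6 carried via bile; overnight exposure to compound and PED6 before scoring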); details: Zebrafish larvae PED6 lipid processing, fluorescence scoring; screened at 20 µM (by protocol)
# [19] = PubChem AID 1714; details: HEK293-KCC2 + bumetanide/ouabain, thallium flux FluoZin2; at 10 µM; stronger effect = higher value;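 also: raw slope of fluorescence over initial fluorescence between 10 and 20 s after thallium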
# [20] = measured here: cell density z-score
# [21] = measured here: nuclear c-Myc green intensity z-score
# [22] = measured here: nuclear pErk red intensity z-score, stronger effect = higher value
# Sequence of Voltage-gated potassium channel subunit beta-2 (Rattus norvegicus) (P62483 whole entry, looked up): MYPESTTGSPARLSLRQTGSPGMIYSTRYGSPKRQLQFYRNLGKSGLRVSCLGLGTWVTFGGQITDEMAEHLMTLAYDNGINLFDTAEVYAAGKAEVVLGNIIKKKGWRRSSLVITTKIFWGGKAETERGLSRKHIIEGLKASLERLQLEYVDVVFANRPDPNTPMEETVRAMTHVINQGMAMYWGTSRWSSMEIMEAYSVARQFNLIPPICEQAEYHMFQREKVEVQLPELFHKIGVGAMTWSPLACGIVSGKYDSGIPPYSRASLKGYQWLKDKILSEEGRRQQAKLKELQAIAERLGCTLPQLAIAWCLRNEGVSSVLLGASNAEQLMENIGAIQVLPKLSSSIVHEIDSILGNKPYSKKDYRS
# Sequence of Alpha-2C adrenergic receptor (Homo sapiens) (P18825 whole entry, looked up): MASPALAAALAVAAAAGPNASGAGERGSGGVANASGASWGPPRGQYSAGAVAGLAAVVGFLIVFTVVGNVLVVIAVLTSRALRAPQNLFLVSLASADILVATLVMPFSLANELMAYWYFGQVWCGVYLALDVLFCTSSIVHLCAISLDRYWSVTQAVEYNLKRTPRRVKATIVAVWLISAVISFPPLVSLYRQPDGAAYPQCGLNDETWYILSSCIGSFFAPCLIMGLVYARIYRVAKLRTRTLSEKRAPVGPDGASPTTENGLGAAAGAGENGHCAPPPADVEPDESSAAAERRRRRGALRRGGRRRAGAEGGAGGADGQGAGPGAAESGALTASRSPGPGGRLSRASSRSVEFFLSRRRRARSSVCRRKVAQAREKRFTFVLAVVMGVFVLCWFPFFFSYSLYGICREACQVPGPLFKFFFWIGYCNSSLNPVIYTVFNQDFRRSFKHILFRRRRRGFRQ
# Sequence of Solute carrier family 12 member 5 (Homo sapiens) (Q9H2X9 whole entry, looked up): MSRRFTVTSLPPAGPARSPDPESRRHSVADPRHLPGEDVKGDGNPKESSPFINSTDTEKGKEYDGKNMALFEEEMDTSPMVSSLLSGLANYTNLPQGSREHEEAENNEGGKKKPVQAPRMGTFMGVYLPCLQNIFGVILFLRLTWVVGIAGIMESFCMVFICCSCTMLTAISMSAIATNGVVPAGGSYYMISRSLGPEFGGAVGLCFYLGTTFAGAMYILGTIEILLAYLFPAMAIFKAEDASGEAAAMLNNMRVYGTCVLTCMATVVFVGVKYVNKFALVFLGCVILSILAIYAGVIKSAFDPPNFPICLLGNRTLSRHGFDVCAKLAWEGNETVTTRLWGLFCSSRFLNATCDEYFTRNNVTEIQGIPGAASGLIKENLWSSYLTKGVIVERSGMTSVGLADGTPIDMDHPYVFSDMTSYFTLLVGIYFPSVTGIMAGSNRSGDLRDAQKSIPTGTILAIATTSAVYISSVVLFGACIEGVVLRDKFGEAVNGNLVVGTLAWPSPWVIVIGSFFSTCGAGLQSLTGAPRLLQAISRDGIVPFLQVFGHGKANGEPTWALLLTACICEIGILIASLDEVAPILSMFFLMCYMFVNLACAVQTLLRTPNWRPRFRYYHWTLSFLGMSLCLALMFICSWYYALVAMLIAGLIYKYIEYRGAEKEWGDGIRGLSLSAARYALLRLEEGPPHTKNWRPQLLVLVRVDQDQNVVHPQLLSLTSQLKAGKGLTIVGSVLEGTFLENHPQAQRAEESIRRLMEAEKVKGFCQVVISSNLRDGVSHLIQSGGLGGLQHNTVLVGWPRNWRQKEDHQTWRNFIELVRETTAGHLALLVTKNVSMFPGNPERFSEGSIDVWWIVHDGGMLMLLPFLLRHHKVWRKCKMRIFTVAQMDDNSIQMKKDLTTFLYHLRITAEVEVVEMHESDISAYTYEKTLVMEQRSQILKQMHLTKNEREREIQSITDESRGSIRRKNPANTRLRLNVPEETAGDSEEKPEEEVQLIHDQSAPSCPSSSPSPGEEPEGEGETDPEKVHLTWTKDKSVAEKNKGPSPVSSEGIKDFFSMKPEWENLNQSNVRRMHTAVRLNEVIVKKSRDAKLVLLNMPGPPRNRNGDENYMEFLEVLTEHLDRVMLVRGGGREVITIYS
# Sequence of Dual specificity protein phosphatase 6 (Homo sapiens) (Q16828 whole entry, looked up): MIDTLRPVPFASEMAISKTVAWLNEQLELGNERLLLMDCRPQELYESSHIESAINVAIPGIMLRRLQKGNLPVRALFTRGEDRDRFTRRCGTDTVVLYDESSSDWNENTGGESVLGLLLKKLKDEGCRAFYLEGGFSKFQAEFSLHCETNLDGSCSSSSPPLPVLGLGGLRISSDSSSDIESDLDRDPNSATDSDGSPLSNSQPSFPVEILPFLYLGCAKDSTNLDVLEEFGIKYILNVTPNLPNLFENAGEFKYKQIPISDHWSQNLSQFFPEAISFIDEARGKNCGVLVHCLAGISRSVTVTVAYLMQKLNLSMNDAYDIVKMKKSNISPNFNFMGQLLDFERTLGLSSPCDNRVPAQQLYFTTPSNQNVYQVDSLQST
# Sequence of Muscarinic acetylcholine receptor M4 (Homo sapiens) (P08173 whole entry, looked up): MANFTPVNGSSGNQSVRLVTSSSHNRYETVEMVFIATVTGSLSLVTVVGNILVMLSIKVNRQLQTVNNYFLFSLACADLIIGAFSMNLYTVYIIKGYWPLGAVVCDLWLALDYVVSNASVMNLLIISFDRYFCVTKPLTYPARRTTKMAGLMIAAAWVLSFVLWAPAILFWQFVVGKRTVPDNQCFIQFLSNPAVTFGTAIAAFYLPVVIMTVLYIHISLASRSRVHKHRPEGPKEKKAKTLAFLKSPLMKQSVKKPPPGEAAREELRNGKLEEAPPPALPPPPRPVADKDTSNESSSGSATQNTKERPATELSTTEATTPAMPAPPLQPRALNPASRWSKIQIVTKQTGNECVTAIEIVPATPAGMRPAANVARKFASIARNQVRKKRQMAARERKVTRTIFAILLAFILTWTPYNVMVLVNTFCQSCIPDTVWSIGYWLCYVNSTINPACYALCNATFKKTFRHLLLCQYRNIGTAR
smiles,measurement,setting,value
CC[C@@H](C)[C@@H](C(=O)N1CCN(C(=O)OC(C)(C)C)CC1)n1cc(CCC(=O)O)nn1,normalised thallium flux (F/F0 slope),[1],0.0104 (inactive)
same,normalized thallium flux,[2],0.0349 (inactive)
same,thallium flux rate (normalised fluorescence),[3],0.00923 (active)
same,"raw Tl+ flux slope (below DMSO = inhibition, above = activation)",[4],0.0234 (inactive)
same,thallium flux slope,[5],0.0111 (inactive)
Cc1ccc(S(=O)(=O)NC(=O)NN2CCCCCC2)cc1,cell count,[6],604
same,inhibition,[6],-5.1% (inactive)
same,inhibition of aggregation,[7],0% (inactive)
same,nuclei count,[7],99.6%
same,inhibition,[8],-81.9% (inactive)
same,nuclei count,[8],122%
same,z-score,[9]; [20],0.424
same,z-score,[9]; [21],0.978
same,z-score,[9]; [22],-1.05
same,inhibition,[10],21.2% (inactive)
same,fluorescence slope,[11],-0.457 (inactive)
same,NADPH fluorescence slope,[12],-5.8e-05 (inactive)
same,slope,[13],0.00471 (inactive)
same,inhibition,[14],6.39% (inactive) and 32.8% (inactive)
same,inhibition,[15],9.08% (inactive)
same,inhibition,[16],19.5% (inactive)
CCCn1c(=O)c2[nH]c(C3CCCC3)nc2n(CCC)c1=O,cell count,[6],503
same,inhibition,[6],-3.1% (inactive)
same,inhibition of aggregation,[7],26% (inactive)
same,nuclei count,[7],92.4%
same,inhibition,[8],-83.5% (inactive)
same,nuclei count,[8],117%
same,z-score,[9]; [20],0.276
same,z-score,[9]; [21],-0.431
same,z-score,[9]; [22],-1.23
same,inhibition,[10],3.59% (inactive)
same,fluorescence slope,[11],-0.432 (inactive)
same,NADPH fluorescence slope,[12],-7.8e-05 (inactive)
same,slope,[13],0.00398 (inactive)
same,inhibition,[14],4.71% (inactive) and -9.34% (inactive)
same,inhibition,[15],14.1% (inactive)
same,inhibition,[16],38.5% (inactive)
CCn1c(SCC(=O)c2ccc3ccccc3c2)nnc1-c1cccs1,normalised thallium flux (F/F0 slope),[1],0.00706 (inactive)
same,normalized thallium flux,[2],0.0307 (inactive)
same,thallium flux rate (normalised fluorescence),[3],0.00707 (inactive)
same,"raw Tl+ flux slope (below DMSO = inhibition, above = activation)",[4],0.0159 (active)
same,thallium flux slope,[5],0.0101 (inactive)
CN1c2ccccc2-c2nc3ccccc3n2C1c1ccco1 (stereo unspecified),cell count,[6],385
same,inhibition,[6],-3.7% (inactive)
same,inhibition,[8],1.9% (inactive)
same,nuclei count,[8],99.5%
same,z-score,[9]; [20],0.728
same,z-score,[9]; [21],0.674
same,z-score,[9]; [22],-0.101
same,inhibition,[10],6.04% (inactive)
same,fluorescence slope,[11],-0.315 (inactive)
same,NADPH fluorescence slope,[12],1.6e-05 (inactive)
same,fluorescence slope,[17],0.00492 (inactive)
same,outcome,[18],inactive
same,normalised thallium flux (F/F0 slope),[1],0.00855 (inactive)
same,normalized thallium flux,[2],0.0321 (inactive)
same,thallium flux rate (normalised fluorescence),[3],0.00467 (active)
same,thallium flux slope,[5],0.0097 (inactive)
same,inhibition,[14],3.48% (inactive)
Cc1cc(OCC(=O)Nc2ccc3oc(-c4ccncc4)nc3c2)ccc1Cl,cell count,[6],485
same,inhibition,[6],-6.9% (inactive)
same,inhibition of aggregation,[7],-19.2% (inactive)
same,nuclei count,[7],100%
same,inhibition,[8],-81.7% (inactive)
same,nuclei count,[8],122%
same,z-score,[9]; [20],0.451
same,z-score,[9]; [21],-0.406
same,z-score,[9]; [22],-0.15
same,inhibition,[10],7.73% (inactive)
same,fluorescence slope,[11],-0.458 (inactive)
same,NADPH fluorescence slope,[12],-1.3e-05 (inactive)
same,slope,[13],0.00694 (inactive)
same,inhibition,[14],-0.755% (inactive)
same,inhibition,[15],-19.3% (inactive)
same,inhibition,[16],-47.1% (inactive)
Cc1sc2ncnc(Sc3nc4ccccc4s3)c2c1C,normalised thallium flux (F/F0 slope),[1],0.0102 (inactive)
same,normalized thallium flux,[2],0.0292 (inactive)
same,thallium flux rate (normalised fluorescence),[3],0.00801 (inactive)
same,thallium flux slope,[5],0.0107 (inactive)
Cc1cc(=O)oc2c(CN3CCN(C)CC3)c(O)c(Cl)cc12,cell count,[6],494
same,inhibition,[6],-13.9% (inactive)
same,inhibition of aggregation,[7],0.1% (inactive)
same,nuclei count,[7],101%
same,inhibition,[8],-17.2% (inactive)
same,nuclei count,[8],105%
same,z-score,[9]; [20],-0.81
same,z-score,[9]; [21],-0.0591
same,z-score,[9]; [22],-0.654
same,inhibition,[10],1.48% (inactive)
same,fluorescence slope,[11],-0.0297 (active)
same,NADPH fluorescence slope,[12],2e-05 (inactive)
same,slope,[13],0.00763 (inactive)
same,inhibition,[14],-9.73% (inactive)
same,inhibition,[15],14.9% (inactive)
same,inhibition,[16],17.6% (inactive)
Cc1ccc(-c2noc(CN3CCN(Cc4ccccc4)CC3)n2)cc1,normalised thallium flux (F/F0 slope),[1],0.0176 (inactive)
same,thallium flux rate (normalised fluorescence),[3],0.00768 (inactive)
same,"raw Tl+ flux slope (below DMSO = inhibition, above = activation)",[4],0.0139 (inactive)
same,thallium flux slope,[5],0.0101 (inactive)
CC(C)(C)c1ccc(C(=O)NCC(=O)OCN2C(=O)c3ccccc3C2=O)cc1,normalized thallium flux,[19],0.00471 (inactive)
same,normalized thallium flux,[2],0.031 (inactive)
same,thallium flux rate (normalised fluorescence),[3],0.00756 (inactive)
same,"raw Tl+ flux slope (below DMSO = inhibition, above = activation)",[4],0.0171 (inactive)
same,thallium flux slope,[5],0.0105 (inactive)
CC(C(=O)O)c1ccc(-c2ccccc2)c(F)c1 (stereo unspecified),cell count,[6],557
same,inhibition,[6],-7.8% (inactive)
same,inhibition of aggregation,[7],-18.5% (inactive)
same,nuclei count,[7],101%
same,inhibition,[8],-48.5% (inactive)
same,nuclei count,[8],113%
same,z-score,[9]; [20],2.7
same,z-score,[9]; [21],-2.89
same,z-score,[9]; [22],0.18
same,inhibition,[10],23.4% (inactive)
same,fluorescence slope,[11],-0.456 (inactive)
same,NADPH fluorescence slope,[12],-6e-05 (inactive)
same,slope,[13],0.0055 (inactive)
same,inhibition,[14],42.5% (inactive)
same,inhibition,[15],18.5% (inactive)
same,inhibition,[16],42.9% (inactive)
COc1ccc(C(=O)Cn2c(N3CCCCC3)nc3c2c(=O)n(C)c(=O)n3C)cc1OC,cell count,[6],537
same,inhibition,[6],4.7% (inactive)
same,inhibition of aggregation,[7],12.9% (inactive)
same,nuclei count,[7],90.8%
same,inhibition,[8],-58.1% (inactive)
same,nuclei count,[8],115%
same,z-score,[9]; [20],-0.186
same,z-score,[9]; [21],0.344
same,z-score,[9]; [22],0.238
same,inhibition,[10],3.5% (inactive)
same,fluorescence slope,[11],-0.424 (inactive)
same,NADPH fluorescence slope,[12],-9.5e-05 (inactive)
same,slope,[13],0.00577 (inactive)
same,inhibition,[14],12.6% (inactive)
same,inhibition,[15],14.5% (inactive)
same,inhibition,[16],12.6% (inactive)
